KB-3-1 tox = qHTS assay for MDR1-selective chemotherapeutics: Primary screen using the parental adenocarcinoma cell KB-3-1. KB-3-1 viability, CellTiter-Glo ATP luminescence, 72 h. Potency, µM (series often up to 46.1 µM), hits mostly cytotoxic. 1.4% of 400,000 active; further: nearly all actives have a fitted effect of over 60% in size
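Cytotoxicity measured as CellTiter-Glo luminescence after 72 h at 37 C. Compound titrations were pinned onto drug-naive KB-3-1 parental adenocarcinoma cells grown in DMEM with 10% FBS, and normalized data fitted to concentration-response curves.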
MCF10A rerep = A quantitative high throughput screen for small molecules that induce DNA re-replication in MCF 10a normal breast cells. MCF 10A DNA re-replication, Hoechst nuclear intensity, 48 h. Potency, µM (highest dose often 46.1 µM), usual class: activators. 2.9% of 350,000 active. AID 624296, 2012; further: nearly all actives have a fitted effect of over 50% in size
KB-V1 cytotox = qHTS assay for MDR1-selective chemotherapeutics: Primary screen using the drug-selected MDR subline cells KB-V1. KB-V1 MDR cells viability, CellTiter-Glo, 72 h. Potency, µM (titrated, usually from 46.1 µM), most hits filed as cytotoxic. 3.4% of 400,000 active; further: nearly all actives have a fitted effect of over 60% in size
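KB-V1 MDR subline cells in DMEM (phenol-red free, 10% FBS) exposed to compounds in qHTS concentration series for 72 h at 37 degrees C. Viability read by CellTiter-Glo luminescence; concentration-effect curves fitted after normalization and correction.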
HT1080 IDH1KD tx = qHTS for induction of synthetic lethality in tumor cells producing 2HG: qHTS for the HT-1080-IDH1KD cell line; HT-1080 IDH1 knockdown viability, ATP luminescence, 48 h; AID 686971, 2013; Potency, µM (titrated, usually from 46.1 µM), actives largely listed as cytotoxic; 2% of 360,000 active
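% activity derives from luminescence (CellTiter-Glo), normalised to DMSO and no-cell wells. HT-1080-IDH1KD cells, 750/well, had 48 h compound exposure at 37 °C.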
SW480 rerep = A quantitative high throughput screen for small molecules that induce DNA re-replication in SW480 colon adenocarcinoma cells. 1.8% of 340,000 active. SW480 DNA re-replication, Hoechst DNA content imaging, 48 h. Potency, µM (highest dose often 46.1 µM), hits mostly activators; further: nearly all actives have a fitted effect of over 55% in size
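Image-based DNA-content assay: after two days of treatment, nuclei were labelled with the DNA dye Hoechst and imaged, and hits were compounds raising the count of nuclei showing high fluorescence intensity.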
HT1080-NT tox = qHTS for induction of synthetic lethality in tumor cells producing 2HG: qHTS for the HT-1080-NT fibrosarcoma cell line; 1.6% of 360,000 active; HT-1080-NT fibrosarcoma viability, CellTiter-Glo ATP luminescence, 48 h; Potency, µM (series often up to 46.1 µM), most hits filed as cytotoxic;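 further: NT is the 2HG producing partner of a matched IDH1 knockdown line; nearly all actives have a fitted effect of over 55% in size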
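Viability of the 2HG-overproducing fibrosarcoma line after 48 hours of compound exposure at 37 degrees C was determined by luminescence with CellTiter-Glo, and concentration-effect curves were then fitted and categorized.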
A number is an active result. Rows were chosen to be rich in hits. Some 7.9% of all compounds tested hit in one or more screens of this group. The call rests on the fitted dose curve; in most records, active means well fitted curve in the direction sought with a large enough effect; inconclusive means small, poorly fitted or top-dose-only effect, or another doubt; inactive means no such curve, though single readings can be large; an effect the other way counts as inactive or inconclusive.

COc1ccccc1N1CCN(c2ccc([N+](=O)[O-])cc2Cl)CC1 was read as KB-3-1 tox 16.4µM, MCF10A rerep 7.31µM, KB-V1 cytotox 5.8µM, HT1080 IDH1KD tx inconclusive, SW480 rerep 18.4µM and HT1080-NT tox inconclusive.
`CC1CCc2nc(/C(C#N)=C/c3cccnc3)sc2C1` (stereo not given) gave KB-3-1 tox inactive, MCF10A rerep 21µM, KB-V1 cytotox inconclusive, HT1080 IDH1KD tx inconclusive, SW480 rerep inconclusive and HT1080-NT tox inactive.
Screening CC(C)N1CCN(Cc2ccc3nsnc3c2)CC1CCO (stereo not given) returned KB-3-1 tox inactive, MCF10A rerep inactive, KB-V1 cytotox inactive, HT1080 IDH1KD tx inactive, SW480 rerep inactive and HT1080-NT tox inactive.
`CCCn1nnc(NC(=O)c2ccc(-c3cc(Cl)ccc3Cl)o2)n1` gave KB-3-1 tox inactive, MCF10A rerep inactive, KB-V1 cytotox inactive, HT1080 IDH1KD tx inactive, SW480 rerep inactive and HT1080-NT tox inactive.
For COc1ccc(Cl)cc1NC(=O)c1ccc2c(c1)CCCN2S(C)(=O)=O the results were KB-3-1 tox inactive and KB-V1 cytotox inactive.
For O=C(C1CCC(Cn2c(=S)[nH]c3ccccc3c2=O)CC1)N1CCN(c2ccccc2)CC1 (stereo not given) the results were KB-3-1 tox inactive, MCF10A rerep inconclusive, KB-V1 cytotox inactive, HT1080 IDH1KD tx inactive, SW480 rerep inactive and HT1080-NT tox inactive.
Screening COc1ccc(OC)c(/C=C/C(=O)Nc2cccc(S(=O)(=O)N3CCCC3)c2)c1 returned KB-3-1 tox inactive, MCF10A rerep 23µM, KB-V1 cytotox inactive, HT1080 IDH1KD tx inactive, SW480 rerep inactive and HT1080-NT tox inactive.
Screening COc1ccc(CC(=O)Nc2cccc(-c3nnc(-c4ccccc4)o3)c2)cc1OC returned KB-3-1 tox inconclusive, MCF10A rerep 21µM, KB-V1 cytotox inconclusive, HT1080 IDH1KD tx inactive, SW480 rerep inactive and HT1080-NT tox inconclusive.
`COc1ccc(NS(=O)(=O)c2ccc(Br)s2)cc1OC` gave KB-3-1 tox inactive, MCF10A rerep inactive, KB-V1 cytotox 20.6µM, HT1080 IDH1KD tx inactive, SW480 rerep inactive and HT1080-NT tox inactive.
N#CC1=C(N)Oc2cc(N)ccc2C1C1CC=CCC1 (stereo not given) was read as KB-3-1 tox inconclusive, MCF10A rerep 6.5µM, KB-V1 cytotox 6.5µM, HT1080 IDH1KD tx inconclusive, SW480 rerep 16µM and HT1080-NT tox inconclusive.
O=C(NCCS(=O)(=O)N1CCN(C(=O)c2ccco2)CC1)c1ccccc1 was read as KB-3-1 tox inactive, KB-V1 cytotox inactive, HT1080 IDH1KD tx inactive and HT1080-NT tox inactive.
CCOc1cc(C2CC(=O)NC3=C2C(=O)C(C(=O)OC)C(C)C3)cc(Cl)c1O (stereo not given) was read as KB-3-1 tox inactive, MCF10A rerep inactive, KB-V1 cytotox inactive, HT1080 IDH1KD tx inactive, SW480 rerep inactive and HT1080-NT tox inactive.
Screening CS(=O)(=O)c1ncc(Cl)c(C(=O)Nc2ccc3ccccc3c2)n1 returned KB-3-1 tox inactive, MCF10A rerep inconclusive, KB-V1 cytotox inactive, HT1080 IDH1KD tx 2.91µM, SW480 rerep 1.16µM and HT1080-NT tox 9.2µM.
Cc1csc(NC(=O)c2cc(-c3ccccc3)nc3ccccc23)n1 was read as KB-3-1 tox inconclusive, MCF10A rerep inconclusive, KB-V1 cytotox 2.31µM, HT1080 IDH1KD tx inactive, SW480 rerep inactive and HT1080-NT tox inactive.
`O=[N+]([O-])c1cc(C(F)(F)F)cc([N+](=O)[O-])c1NCCCNc1ccc([N+](=O)[O-])c2cccnc12` gave KB-3-1 tox inactive, MCF10A rerep inactive, KB-V1 cytotox 10.3µM, HT1080 IDH1KD tx inactive, SW480 rerep inconclusive and HT1080-NT tox inactive.

Bioassay records (PubChem BioAssay)
